This is part of a sample that, as a whole, favours compounds with a hit. Of some 79,000 tested, about 15% had one in any assay. Active and inactive are the calls of the source. Rule as the data show it: active = growth inhibition above about 70%; inactive = the rest.
What was measured:
[1] = NCI Yeast Anticancer Drug Screen. Data for the rad52 strain (AID 147);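 also: 0% = growth of vehicle-treated control cultures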; details: S. cerevisiae rad52 mutant growth inhibition, active compounds read high
Outline: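 Compounds are applied to a genetically defined yeast strain lacking normal DNA damage repair, and inhibition of growth is expressed relative to cultures given vehicle only.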

[2] = NCI Yeast Anticancer Drug Screen. Data for the wt1 strain (AID 149);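 also: 0% = growth of vehicle-treated wt1 cultures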; details: S. cerevisiae wt1 strain (SPY 50644) growth inhibition, active compounds read high
Outline: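 Compounds are added to wt1 yeast cultures. Growth is then measured. Inhibition is expressed relative to vehicle-treated controls.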

[3] = NCI Yeast Anticancer Drug Screen. Data for the rad50EPP+ strain (AID 151);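 also: 0% = growth of vehicle-treated control cultures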; details: S. cerevisiae rad50 mutant strain, active compounds read high
Outline: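 Compounds were applied to the rad50EPP+ yeast strain, which bears a defined DNA repair alteration, and growth inhibition was determined relative to vehicle-treated cultures.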

[4] = NCI Yeast Anticancer Drug Screen. Data for the mgt1 strain (AID 153); details: S. cerevisiae mgt1 mutant growth inhibition, active compounds read high
Outline: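 Strain: mgt1 yeast, one of a set carrying defined DNA damage repair or cell cycle control alterations. Compound-treated growth compared with vehicle.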

[5] = NCI Yeast Anticancer Drug Screen. Data for the rad50 strain (AID 155);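 also: 0% = growth of vehicle-only cultures of the same strain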; details: S. cerevisiae rad50 strain growth inhibition, active compounds read high
Outline: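 Inhibition values express reduced yeast growth in compound-treated cultures relative to vehicle-treated controls.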

[6] = NCI Yeast Anticancer Drug Screen. Data for the mec2-1 strain (AID 157); details: S. cerevisiae mec2-1 strain, active compounds read high
Outline: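 Strain: mec2-1 (DNA repair/cell cycle alteration). Compound exposure, then growth measured; inhibition expressed relative to vehicle.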

[7] = NCI Yeast Anticancer Drug Screen. Data for the CLN2oe strain (AID 163);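 also: 0% = growth of vehicle-only control cultures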; details: S. cerevisiae CLN2oe strain, active compounds read high
Outline: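 Growth of a genetically modified yeast strain is measured after compound exposure and compared with cultures given vehicle alone.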

[8] = NCI Yeast Anticancer Drug Screen. Data for the cln2 rad14 strain (AID 165);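 also: 0% = growth equal to vehicle treated cultures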; details: S. cerevisiae cln2 rad14 strain, active compounds read high
Outline: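 Compounds are applied to the cln2 rad14 yeast strain, and growth is then compared with that of vehicle-treated cultures to give inhibition.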

[9] = NCI Yeast Anticancer Drug Screen. Data for the bub3 strain (AID 167); details: S. cerevisiae bub3 mutant strain, active compounds read high
Outline: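 Steps: expose the mutant yeast strain to compound; grow alongside vehicle-treated cultures; measure growth; express inhibition against the vehicle cultures.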

[10] = NCI Yeast Anticancer Drug Screen. Data for the mlh1 strain (AID 171);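 also: 0% = growth of vehicle-treated control cultures of the same strain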; details: S. cerevisiae mlh1 strain growth inhibition, active compounds read high
Outline: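 Growth of the mutant yeast strain after compound exposure, expressed as inhibition relative to vehicle-only controls.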

[11] = NCI Yeast Anticancer Drug Screen. Data for the sgs1 strain (AID 173);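 also: 0% = growth of vehicle-only control cultures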; details: S. cerevisiae sgs1 mutant, active compounds read high
Outline: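 Growth of a yeast strain bearing a defined genetic alteration is measured after compound treatment. Inhibition is expressed relative to vehicle-only controls.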

[12] = NCI Yeast Anticancer Drug Screen. Data for the mlh1 rad18 strain (AID 175); details: S. cerevisiae mlh1 rad18 strain growth inhibition, active compounds read high
Outline: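 Read-out is yeast growth inhibition, calculated against vehicle-only controls. The compound was applied to a strain engineered with DNA damage repair alterations.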

[13] = NCI Yeast Anticancer Drug Screen. Data for the rad18 strain (AID 177); details: S. cerevisiae rad18 mutant growth inhibition, active compounds read high
Outline: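 Growth of the mutant yeast strain after compound exposure, normalised to vehicle-only cultures.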

[14] = NCI Yeast Anticancer Drug Screen. Data for the rad14 strain (AID 159);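 also: 0% = growth of vehicle-treated control cultures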; details: S. cerevisiae rad14 strain growth inhibition, active compounds read high
Outline: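 A mutant yeast strain defective in DNA damage repair is treated with compound; inhibition of its growth is scored against untreated, vehicle-exposed cultures.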

[15] = NCI Yeast Anticancer Drug Screen. Data for the sgs1 mgt1 strain (AID 161);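 also: 0% = growth of cultures given vehicle only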; details: S. cerevisiae sgs1 mgt1 strain, active compounds read high
Outline: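 Genetically altered yeast, compound exposure, growth inhibition relative to vehicle.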

[16] = NCI Yeast Anticancer Drug Screen. Data for the wt2 strain (AID 169);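 also: 0% = growth of vehicle-treated yeast cultures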; details: S. cerevisiae wt2 strain growth inhibition, active compounds read high
Outline: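 This strain belongs to a panel of yeast strains with defined genetic alterations in DNA damage repair or cell cycle control. Compounds are applied, and growth inhibition is measured against vehicle-treated cultures.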

[17] = at 5.0 µM (retest, dose inferred, filed as 0.5)
[18] = at 50.0 µM (retest, dose inferred, filed as 5.0)

Measured: growth inhibition

S=C(S)NN1CCOCC1
inactive: [1]; at 3.7 µM 68% | [1]; at 11.0 µM 35% | [1]; at 33.0 µM 38% | [1]; at 100.0 µM 50% | [2]; at 1.2 µM 43% | [2]; at 3.7 µM 29% | [2]; at 11.0 µM 35% | [2]; at 33.0 µM 51% | [2]; at 100.0 µM 60% | [4]; at 1.2 µM 52% | [4]; at 3.7 µM 39% | [4]; at 11.0 µM 30% | [4]; at 33.0 µM 21% | [4]; at 100.0 µM 18% | [5]; at 3.7 µM 57% | [5]; at 11.0 µM 29% | [5]; at 33.0 µM 23% | [5]; [18] 66% | [5]; at 100.0 µM 28% | [6]; at 3.7 µM 60% | [6]; [17] 65% | [6]; at 11.0 µM 32% | [6]; at 33.0 µM 28% | [6]; [18] -4% | [6]; at 100.0 µM 35% | [7]; at 1.2 µM 57% | [7]; at 3.7 µM 31% | [7]; at 11.0 µM 29% | [7]; at 33.0 µM 27% | [7]; at 100.0 µM 42% | [8]; [18] 22% | [9]; at 1.2 µM 69% | [9]; at 3.7 µM 59% | [9]; at 11.0 µM 31% | [9]; at 33.0 µM 7% | [9]; at 100.0 µM 8% | [10]; at 1.2 µM 63% | [10]; at 3.7 µM 30% | [10]; at 11.0 µM 30% | [10]; at 33.0 µM 34% | [11]; at 3.7 µM 47% | [11]; at 11.0 µM 39% | [11]; at 33.0 µM 54% | [11]; at 100.0 µM 50% | [13]; at 3.7 µM 67% | [13]; at 11.0 µM 67% | [13]; at 33.0 µM 50%
active: [1]; at 1.2 µM 84% | [3]; at 1.2 µM 96% | [3]; at 3.7 µM 80% | [3]; at 11.0 µM 86% | [3]; at 33.0 µM 84% | [3]; at 100.0 µM 89% | [5]; at 1.2 µM 87% | [5]; [17] 89% | [5]; at 50.0 µM 85.2% | [6]; at 1.2 µM 80% | [6]; at 50.0 µM 97.8% | [8]; [17] 83% | [8]; at 50.0 µM 87.5% | [9]; [17] 85% | [9]; [18] 70% | [9]; at 50.0 µM 96% | [10]; at 100.0 µM 72% | [11]; at 1.2 µM 84% | [12]; [17] 94% | [12]; [18] 92% | [12]; at 50.0 µM 86.8% | [13]; at 1.2 µM 87% | [13]; at 100.0 µM 72%

CCOC(=O)c1cc([N+](=O)[O-])cc([N+](=O)[O-])c1Sc1ncnc2nc[nH]c12
active: [1]; at 100.0 µM 95% | [2]; at 100.0 µM 97% | [4]; at 33.0 µM 83% | [4]; at 100.0 µM 98% | [5]; [18] 75% | [5]; at 100.0 µM 96% | [6]; at 100.0 µM 97% | [14]; at 100.0 µM 97% | [15]; [18] 75% | [7]; at 100.0 µM 97% | [8]; at 50.0 µM 77.2% | [9]; at 33.0 µM 70% | [9]; [18] 70% | [9]; at 100.0 µM 96% | [16]; at 100.0 µM 96% | [10]; at 33.0 µM 85% | [10]; at 100.0 µM 97% | [11]; at 33.0 µM 74% | [11]; at 100.0 µM 96% | [12]; [18] 89% | [12]; at 50.0 µM 78.5% | [13]; at 33.0 µM 81% | [13]; at 100.0 µM 97%
inactive: [1]; at 1.2 µM 13% | [1]; at 3.7 µM 2% | [1]; at 11.0 µM 11% | [1]; at 33.0 µM 62% | [2]; at 1.2 µM -29% | [2]; at 3.7 µM -44% | [2]; at 11.0 µM -32% | [2]; at 33.0 µM 50% | [4]; at 1.2 µM -17% | [4]; at 3.7 µM -18% | [4]; at 11.0 µM -8% | [5]; at 1.2 µM -15% | [5]; at 3.7 µM -15% | [5]; [17] 36% | [5]; at 11.0 µM 1% | [5]; at 33.0 µM 68% | [5]; at 50.0 µM 36% | [6]; at 1.2 µM -33% | [6]; at 3.7 µM -28% | [6]; [17] 22% | [6]; at 11.0 µM -2% | [6]; at 33.0 µM 65% | [6]; [18] 69% | [6]; at 50.0 µM 60% | [14]; at 1.2 µM -30% | [14]; at 3.7 µM -21% | [14]; at 11.0 µM -9% | [14]; at 33.0 µM 66% | [15]; [17] 52% | [15]; at 50.0 µM 62% | [7]; at 1.2 µM -19% | [7]; at 3.7 µM -33% | [7]; at 11.0 µM -23% | [7]; at 33.0 µM 54% | [8]; [17] 5% | [8]; [18] -16% | [9]; at 1.2 µM -26% | [9]; at 3.7 µM -12% | [9]; [17] 38% | [9]; at 11.0 µM -11% | [9]; at 50.0 µM 59.5% | [16]; at 1.2 µM -29% | [16]; at 3.7 µM -22% | [16]; at 11.0 µM -24% | [16]; at 33.0 µM 18% | [10]; at 1.2 µM -31% | [10]; at 3.7 µM 2% | [10]; at 11.0 µM 2% | [11]; at 1.2 µM -11% | [11]; at 3.7 µM -5% | [11]; at 11.0 µM 2% | [12]; [17] 42% | [13]; at 1.2 µM -18% | [13]; at 3.7 µM -7% | [13]; at 11.0 µM 28%

CCOC(=O)c1cnc2cc(C(F)(F)F)ccc2c1N=[N+]=[N-]
inactive: [1]; at 1.2 µM 12% | [1]; at 3.7 µM 13% | [1]; at 11.0 µM 23% | [1]; at 33.0 µM 48% | [2]; at 1.2 µM 3% | [2]; at 3.7 µM 4% | [2]; at 11.0 µM 8% | [2]; at 33.0 µM 37% | [3]; at 1.2 µM 6% | [3]; at 3.7 µM 13% | [3]; at 11.0 µM 26% | [3]; at 33.0 µM 54% | [5]; at 1.2 µM 8% | [5]; at 3.7 µM 25% | [5]; [17] 7% | [5]; at 11.0 µM 23% | [5]; at 33.0 µM 50% | [5]; [18] 20% | [5]; at 50.0 µM 44.4% | [6]; at 1.2 µM 14% | [6]; at 3.7 µM 12% | [6]; [17] -3% | [6]; at 11.0 µM 22% | [6]; at 33.0 µM 56% | [6]; [18] 4% | [6]; at 50.0 µM 20.2% | [14]; at 1.2 µM 7% | [14]; at 3.7 µM 3% | [14]; at 11.0 µM 12% | [14]; at 33.0 µM 49% | [15]; [17] -1% | [15]; [18] -3% | [15]; at 50.0 µM 43.4% | [7]; at 1.2 µM 11% | [7]; at 3.7 µM 12% | [7]; at 11.0 µM 18% | [7]; at 33.0 µM 64% | [8]; [17] -4% | [8]; [18] 1% | [8]; at 50.0 µM 25.1% | [9]; at 1.2 µM 11% | [9]; at 3.7 µM 7% | [9]; [17] -17% | [9]; at 11.0 µM 14% | [9]; at 33.0 µM 46% | [9]; [18] 48% | [9]; at 50.0 µM -3.4% | [16]; at 1.2 µM 2% | [16]; at 3.7 µM 2% | [16]; at 11.0 µM 14% | [16]; at 33.0 µM 59%
active: [1]; at 100.0 µM 85% | [2]; at 100.0 µM 87% | [3]; at 100.0 µM 82% | [5]; at 100.0 µM 83% | [6]; at 100.0 µM 90% | [14]; at 100.0 µM 93% | [7]; at 100.0 µM 87% | [9]; at 100.0 µM 74% | [16]; at 100.0 µM 93%

— PubChem BioAssay (NCI)
